Test systems include SR leukemia; RPMI-8226 leukemia; OVCAR-8 ovarian; OVCAR-5 ovarian; OVCAR-4 ovarian; SK-OV-3 ovarian; IGROV1 ovarian; OVCAR-3 ovarian; HS 578T breast; T-47D breast; BT-549 breast; MDA-MB-435 melanoma; SW-620 colon; MCF7 breast; HCT-116 colon; HCC-2998 colon; KM12 colon; NCI/ADR-RES ovarian.
Test in all cases: NCI-60 one-dose screen, 48 h (100 = growth as untreated, 0 = no growth, -100 = all killed)
Common to all, as to conditions: 10 µM

Among the data in PubChem BioAssay (NCI) are growth values, retold here.

About 83,000 compounds went through this panel and 20% of them were active in at least one assay; those are over-represented in the sample as a whole.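 48-hour exposure, single concentration, 96-well plates; percent growth endpoint where 0 means no net growth. Active: below 10.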 A number with no mark means an inactive call. The source made the active and inactive calls.

Regarding `O=C1C=CC(=O)N1c1ccc(N2C(=O)C=CC2=O)cc1`, the growth in the assay with SR leukemia was 0.0539% (active); in the assay on RPMI-8226 leukemia, 38.6%; with OVCAR-8 ovarian, 109%; with OVCAR-5 ovarian, 97.7%; in the assay with OVCAR-4 ovarian, 101%; in the assay on SK-OV-3 ovarian, 97.3%. Also, the growth with IGROV1 ovarian is 105%; in the assay with OVCAR-3 ovarian, 103%; with HS 578T breast, 128%; in the assay on T-47D breast, 95.9%; with BT-549 breast, 89.6%; with MDA-MB-435 melanoma, 107%. Moreover, the growth with SW-620 colon was 112%; in the assay on MCF7 breast it was 97%; with HCT-116 colon, 98.3%; with HCC-2998 colon, 115%; in the assay with KM12 colon it was 113%.

On to `CCC(C)(c1ccc(O)c(C)c1)c1ccc(O)c(C)c1`, for which the growth with SR leukemia was 113%; with RPMI-8226 leukemia, 84.1%; with OVCAR-8 ovarian it was 103%; in the assay on OVCAR-5 ovarian it was 101%; in the assay with OVCAR-4 ovarian it was 91.9%; with SK-OV-3 ovarian, 50.8%. Besides, the growth with IGROV1 ovarian was 85.5%; with OVCAR-3 ovarian it was 102%; in the assay with HS 578T breast, 95%; in the assay with NCI/ADR-RES ovarian it was 103%; with T-47D breast it was -5.53% (active); in the assay with BT-549 breast it was 192%. For the same molecule, the growth in the assay with MDA-MB-435 melanoma was 78.8%; with SW-620 colon, 111%; in the assay on MCF7 breast, 111%; in the assay on HCT-116 colon it was 94%; with HCC-2998 colon, 107%; in the assay with KM12 colon it was 94.6%.

Take `O=C1c2cccc3cc([N+](=O)[O-])cc(c23)C(=O)N1CCN1CCCC1`: the growth in the assay on SR leukemia was -34.6% (active); in the assay on RPMI-8226 leukemia, -19.1% (active); in the assay on OVCAR-8 ovarian, 9.55% (active); with OVCAR-5 ovarian it was -1.73% (active); with OVCAR-4 ovarian, 3.14% (active); with SK-OV-3 ovarian, -0.119% (active). For the same molecule, the growth is -2.59% (active) with IGROV1 ovarian; -16.8% (active) with OVCAR-3 ovarian; -25.4% (active) with HS 578T breast; -6.31% (active) with T-47D breast; 3.71% (active) in the assay on BT-549 breast; 16.2% in the assay with MDA-MB-435 melanoma. Besides, the growth with SW-620 colon was -4.97% (active); with MCF7 breast, 1.22% (active); in the assay on HCT-116 colon it was -37.6% (active); in the assay with HCC-2998 colon, -69.6% (active); with KM12 colon, 1.61% (active).

On to `Cc1c(-c2ccccc2)[nH]c2ccccc12`, for which the growth with SR leukemia is 102%; in the assay with RPMI-8226 leukemia it was 88.3%; in the assay on OVCAR-8 ovarian it was 105%; in the assay with OVCAR-5 ovarian it was 99%; in the assay with OVCAR-4 ovarian it was 96.7%; in the assay with IGROV1 ovarian, 103%. Besides, the growth in the assay on OVCAR-3 ovarian is 105%; in the assay on HS 578T breast, 102%; in the assay on NCI/ADR-RES ovarian it was 105%; in the assay with T-47D breast, 92.4%; with MDA-MB-435 melanoma it was 111%; in the assay on SW-620 colon it was 99.3%. The growth in the assay with MCF7 breast is 79.7%; in the assay on HCT-116 colon it was 113%; in the assay with HCC-2998 colon, 102%; in the assay on KM12 colon, 103%.

For `O=C(CNS(=O)(=O)Cc1ccccc1)NNc1ccccc1`, the growth in the assay on SR leukemia was 39.2%; with RPMI-8226 leukemia, 62.4%; in the assay with OVCAR-8 ovarian, 58.4%; with OVCAR-5 ovarian it was 68.6%; with OVCAR-4 ovarian, 42.6%; in the assay on SK-OV-3 ovarian, 78.7%. Also, the growth was 65.5% in the assay on IGROV1 ovarian; 86.8% in the assay with OVCAR-3 ovarian; 56.6% in the assay on T-47D breast; 82.9% in the assay on BT-549 breast; 21.9% with MDA-MB-435 melanoma; 76.5% with MCF7 breast. Moreover, the figures for the growth in the assay with HCT-116 colon, in the assay on HCC-2998 colon and in the assay on KM12 colon were 55.6%, 70.5% and 15%, respectively.

For the molecule `N#C/C(=C/N1C(=O)/C(=C/c2ccc([N+](=O)[O-])cc2)SC1=S)c1nc2ccccc2s1`, the growth is 73.8% in the assay with SR leukemia; 67.4% with RPMI-8226 leukemia; 88.4% with OVCAR-8 ovarian; 90.3% in the assay with OVCAR-5 ovarian; 104% in the assay on OVCAR-4 ovarian; 82.4% in the assay with SK-OV-3 ovarian. The growth in the assay with IGROV1 ovarian was 69.8%; with OVCAR-3 ovarian, 82.2%; with HS 578T breast, 90.4%; in the assay on T-47D breast, 53.6%; with BT-549 breast, 84%; with MDA-MB-435 melanoma, 99%. Also, the growth with SW-620 colon is 87.8%; with MCF7 breast, 60.7%; in the assay on HCT-116 colon it was 85.9%; in the assay with HCC-2998 colon, 92.6%; with KM12 colon, 89.7%.

As for `O=C(O)c1ccccc1.[Ag]`, the growth in the assay with SR leukemia is 102%; in the assay on RPMI-8226 leukemia it was 96.9%; with OVCAR-8 ovarian it was 96.8%; in the assay on OVCAR-5 ovarian it was 102%; with OVCAR-4 ovarian it was 95%; in the assay on SK-OV-3 ovarian, 109%. The growth was 116% with IGROV1 ovarian; 113% in the assay with OVCAR-3 ovarian; 114% with HS 578T breast; 72.6% in the assay on T-47D breast; 99.4% with BT-549 breast; 88.5% with MDA-MB-435 melanoma. For the same molecule, the growth with MCF7 breast was 96.4%; with HCT-116 colon, 96.8%; in the assay on HCC-2998 colon, 109%; with KM12 colon, 89.3%.
